PubChem BioAssay AID588689 (Southern Research Specialized Biocontainment Screening …, 2011)
Screen size: about 340,000 compounds; about 1,000 (0.29%) were called active. Cut-off read from the data, not from the text of the source: inconclusive = inhibition above about 29% without an active follow-up result; inactive = below that. Not all results are given here. Measured potencies and affinities stand elsewhere.

The compounds below were run against Genome polyprotein (Dengue virus type 2 (strain 16681-PDK53)) (UniProt P29991) (assay: flavivirus cap methylation enzyme inhibition – biochemical, confirmation dose response, primary screen (AID 588689)). Details: Dengue-2 NS5 methyltransferase capping enzyme assay, at 25 µM, stronger effect = higher value.

inhibition, inactive:
Cc1[nH]oc(=O)c1N=Nc1ccc2[nH]c(=O)[nH]c2c1 -0.78%, Cc1c(NC(=O)Nc2cccc(Cl)c2Cl)c(=O)n(-c2ccccc2)n1C 3.9%, C/C(N)=C(/C#N)C(=O)COC(=O)[C@@H](NC(=O)c1ccccc1Cl)C(C)C -7.12%, CCCCc1nnc(SCC(=O)Nc2nccs2)n1CC -0.32%, CC1CCCN(S(=O)(=O)c2ccc3[nH]c(=O)cc(C(=O)NCCCN4CCCCCC4)c3c2)C1 (stereo unspecified) -5.49%, Cc1cccc(N2C(=O)c3ccc(Br)cc3C2=O)n1 -2.38%, NC1=C(Br)C(=O)c2ncccc2C1=O 20.2%, O=C1c2cccnc2-c2ncccc21 5.95%, COC1=C(N)C(=O)c2nc(C)ccc2C1=O 12.3%, O=C(OCC(=O)N1CCOCC1)c1ccc[nH]c1=O -3.24%, CCN(Cc1ccccc1)C(=O)CCNS(=O)(=O)c1cc(Br)cnc1N 2.62%, CC1CCN(c2nc3ccc(C(=O)N4CCN(Cc5ccc6c(c5)OCO6)CC4)cc3s2)CC1 -4.17%, COc1ccc2nc(N3CCC(C)CC3)c(C#N)cc2c1 14.4%, COc1ccc2nc(N3CCCC3)c(C#N)cc2c1 12.8%, CC(=O)Nc1ccc(NC(=O)C(C)OC(=O)CCC2CCCCC2)cc1 (stereo unspecified) 0.32%, CCN(C(=O)COC(=O)/C=C/c1ccc(Cl)c(Cl)c1)c1c(N)n(Cc2ccccc2)c(=O)[nH]c1=O 2.22%, COc1ccccc1OCCCCNC(C)(C)C -1.39%, O=C(Nc1ccc(S(=O)(=O)Nc2ncccn2)cc1)c1ccc(Br)o1 -3.89%, N#Cc1c(N)sc2c1CCCCCC2 -3.42%, CC1(C)Cc2c(C#N)c(N)sc(=S)c2CO1 4.14%, COc1cc2c(cc1OC)C(c1ccccc1F)NCC2 (stereo unspecified) -3.4%, O=C(CN1CCC(NC(=O)c2ccccc2Cl)CC1)NCc1ccccc1 -1.62%, COc1ccc(CNC(=O)C(C)N2CCN(S(=O)(=O)c3ccccc3F)CC2)cc1 (stereo unspecified) -2.2%, COc1cc(/C=C2/C(=O)ON=C2c2ccccc2)ccc1O -8.45%, CCOc1cc(/C=C2\C(=O)ON=C2C)ccc1OCc1ccccc1 -8.01%, C=CCOc1ccc(/C=C2/C(=O)ON=C2C)cc1OC 28.1%, CCOc1cc(/C=C2/C(=O)ON=C2C)ccc1O -24.5%, CCOc1ccc(Cl)cc1/C=C1/C(=O)ON=C1C 20.2%, CCOc1cc(/C=C2/C(=O)ON=C2C)ccc1OCc1ccc(F)cc1 24.8%, CCCOc1ccc(/C=C2/C(=O)ON=C2C)cc1Cl 12.4%, COc1ccc(/C=C2/C(=O)ON=C2c2ccccc2)cc1OC -17.6%
